Source: PubChem BioAssay AID624330 (Southern Research Specialized Biocontainment Screening …, 2012)
Among all 340,000 compounds or so, about 2,100 (0.62%) were called active.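 How the source made its calls: active means first-screen hits whose inhibition reached a set limit at any dose in the follow-up dose series; inconclusive means inhibition above the set first-screen limit but never retested; inactive means the rest.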 The list is a sample of the results. Entries with a potency or affinity are not part of this list.

molecular target: Rac GTPase-activating protein 1 (Homo sapiens) (UniProt Q9H0H5); test: blockers of MgcRacGAP-driven Rac1 GTP hydrolysis – biochemical, ADP Hunter fluorescence, primary and confirmatory, confirmation (AID 624330); details: MgcRacGAP-stimulated Rac1 GTP hydrolysis, at 30 µM, stronger effect = higher value, GST-tagged Rac1 F28L mutant substrate;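 further: fluorescence reports GDP produced by GAP-driven GTP hydrolysis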
Sequence (Q9H0H5 whole entry, looked up): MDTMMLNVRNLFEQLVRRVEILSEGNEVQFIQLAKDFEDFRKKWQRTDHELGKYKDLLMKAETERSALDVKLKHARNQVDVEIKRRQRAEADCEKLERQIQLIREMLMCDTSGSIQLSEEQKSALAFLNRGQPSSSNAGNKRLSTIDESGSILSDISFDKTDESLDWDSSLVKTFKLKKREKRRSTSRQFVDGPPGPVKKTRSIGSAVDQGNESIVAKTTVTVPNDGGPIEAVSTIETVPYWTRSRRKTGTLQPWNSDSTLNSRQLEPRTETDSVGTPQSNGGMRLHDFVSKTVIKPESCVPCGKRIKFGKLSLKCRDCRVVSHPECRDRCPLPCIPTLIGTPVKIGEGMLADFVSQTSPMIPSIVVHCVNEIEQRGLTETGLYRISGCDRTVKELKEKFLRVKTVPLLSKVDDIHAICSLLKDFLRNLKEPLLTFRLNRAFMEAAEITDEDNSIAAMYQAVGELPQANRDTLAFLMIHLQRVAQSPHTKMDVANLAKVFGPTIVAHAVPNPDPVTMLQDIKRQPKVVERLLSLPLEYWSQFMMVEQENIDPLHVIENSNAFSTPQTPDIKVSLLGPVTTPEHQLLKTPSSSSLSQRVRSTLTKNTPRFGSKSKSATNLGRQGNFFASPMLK

inhibition, inactive:
O=C(c1cc2c(=O)n3ccccc3nc2s1)N1CCN(Cc2ccccc2)CC1 4.57%, Cc1c(-n2c(=S)[nH]c3ccccc3c2=O)c(=O)n(-c2ccccc2)n1C 4.22%, Cc1c(C(c2ccc(N(C)C)cc2)c2c(C)n(C)n(-c3ccccc3)c2=O)c(=O)n(-c2ccccc2)n1C -5.89%, Cc1c(N(C)C)c(=O)n(-c2ccccc2)n1C 3.4%, CCC(C)C1=CC(=Nc2c(C)n(C)n(-c3ccccc3)c2=O)C=C(C(C)CC)C1=O (stereo not drawn) 9.72%, Cc1c(N=Cc2nc3ccccc3[nH]2)c(=O)n(-c2ccccc2)n1C 17.9%, CC1=CC(=Nc2c(C)n(C)n(-c3ccccc3)c2=O)C=C(C)C1=O -4.18%, O=NNc1nc2ccccc2n1Cc1ccccc1 7.61%, CCOC(=O)C(NC(=O)Nc1ccc(F)cc1F)(Oc1ccc(F)cc1)C(F)(F)F (stereo not drawn) 7.05%, Cc1cc(NS(C)(=O)=O)c(=O)n(Cc2c(F)cccc2Cl)c1 -0.27%, C=CCSc1nc2sc(C)c(C)c2c(=O)n1N 2.09%, CCc1cc(Cn2nc(-c3ccccc3)cc2C(=O)NCC2CC2)on1 12%, COc1cc2c(cc1OC)C(c1cccs1)N(C(=O)c1cccc(S(=O)(=O)N(C)C)c1)CC2 (stereo not drawn) 5.21%, CCOc1ccc(S(=O)(=O)N2CCN(C(=O)CCOc3ccccc3C)CC2)cc1 3.82%, CCOc1ccc(NC(=O)COc2cccc3c2CCN(Cc2cccnc2)C3=O)cc1 0.41%, O=C1CC2(CCN(C(=O)c3cccc(Br)c3)CC2)Oc2ccccc21 3.6%, COc1cc2nc(Nc3ccc(F)cc3)nc(N)c2cc1OC 6.17%, COc1cc2[nH]c(=S)nc(NCCC(C)C)c2cc1OC 20.9%, COc1ccc(C(=O)Nc2nc3cc(OC)c(OC)cc3c(=O)[nH]2)cc1 14.9%, COc1ccc(CCNc2nc(=S)[nH]c3cc(OC)c(OC)cc23)cc1OC 39.9%, CSc1nc2c([nH]1)c(=S)n(C)c(=O)n2C 8.34%, COC(=O)C(CC(C)C)NC(=O)CNC(=O)c1ccccc1C (stereo not drawn) 7.16%, COc1ccccc1N1CCN(C(=O)c2cccc(N3C(=O)C4C5C=CC(C5)C4C3=O)c2)CC1 (stereo not drawn) 9.14%, COc1ccc(C2C(=O)NN=C2C)cc1 (stereo not drawn) 22.1%, CC1=NNC(=O)C1Oc1ccccc1 (stereo not drawn) 10.8%, Cn1c(N)c(C(=O)COC(=O)/C=C/c2ccccc2)c(=O)n(C)c1=O 1.47%, Cc1cnc(NC(=O)CN2CCN(c3ccccn3)CC2)s1 2.02%, CCOc1ccccc1N1CCN(CC(=O)Nc2ncc(C)s2)CC1 5.5%, c1ccc(COc2ncnc3c2ncn3CCCNCC2CCCO2)cc1 (stereo not drawn) 7.05%, Brc1ccccc1OCCN1CCOCC1 17.5%, COc1ccccc1OCCCCCCN1CCN(C)CC1 -3.02%, Brc1ccccc1OCCCN1CCOCC1 14.8%, COc1ccccc1OCCCCN1CCCCC1 3.62%, COc1cc(C)ccc1OCCOCCOc1c(C)cc(C)cc1Br 3.98%, CCn1c(COc2ccc(=O)n(-c3ccccc3)n2)nnc1SCc1ccccc1C -2.27%, O=C(c1noc2c1CCCCC2)N1CCOCC1 1.03%, CC(C)CC(OC(=O)c1nsc(Cl)c1Cl)C(=O)NCC1CCCO1 (stereo not drawn) 5.99%, Cc1ccc(S(=O)(=O)N2CCN(c3c([N+](=O)[O-])cc(C(F)(F)F)cc3[N+](=O)[O-])CC2)cc1 6.82%, O=C(NC1CCCCCCC1)c1ccc2c(c1)OCO2 4.04%, O=C(Nc1ccc2c(c1)OCO2)C1CCCCC1 6.05%, CC(C)COC(=O)Cc1c(O)c2ccccc2[nH]c1=O 1.69%, CCOC(=O)C1CCN(C(=O)c2cccc(Cl)c2)CC1 6.23%, CN1CCCN(C(=O)c2cccc(Cl)c2)CC1 3.23%, O=C(c1cccnc1)N1CCN(C(=O)c2cccc(Cl)c2)CC1 -2.27%, CC(C)CC(CO)N1CCN(C(=O)c2cccc(Cl)c2)CCC1=O (stereo not drawn) 2.07%, COc1ccc(N2C(=O)CC(N3CCN(c4ccc(S(C)(=O)=O)cc4)CC3)C2=O)cc1 (stereo not drawn) -1.2%, CN(C)c1ccc(P(=O)(OCc2ccccc2)C(O)c2ccccc2F)cc1 (stereo not drawn) 0.52%, O=C(Nc1ccc(F)cc1)Nc1nnc(COc2ccccc2F)s1 10.4%, CCOc1cc(S(=O)(=O)NCc2cccs2)ccc1Cl 8.13%, CN(C1=NC(=O)CS1)c1ccc(O)cc1 9.21%, CC(=O)NC1=NC(=O)CS1 2.93%, COc1ccc(S(=O)(=O)N2CCC(N3CCCC3)CC2)cc1 21%, Cc1ccc2oc(=O)n(CCOc3ccccc3C)c2c1 0.34%, Cc1c(C(=O)O)cccc1-c1ccc(/C=C2/NC(=O)N(c3ccccc3)C2=O)o1 -7.26%, N=C1S/C(=C\c2ccc(-c3ccccc3C(=O)O)o2)C(=O)N1c1ccc2c(c1)OCO2 19.7%, O=C(O)c1ccccc1-c1ccc(/C=C2\SC(=O)N(c3ccccc3)C2=O)o1 6.66%, O=C(O)c1ccccc1SC1CC(=O)N(c2ccc3c(c2)OCO3)C1=O (stereo not drawn) -5.78%, COC(=O)c1ccc(Sc2ccccc2NS(=O)(=O)c2ccc(OC)cc2)nc1 7.44%, CC1(c2nnc(-c3cccc(Cl)c3)o2)CC(c2ccccc2F)=NO1 (stereo not drawn) 5.14%, CCn1nc(C)c(/C=N/NC(=O)c2ccoc2C)c1C 1.28%, O=C1CC(/C=C/c2ccccn2)=Nc2ccccc2N1 -8.85%, COc1ccc2ccccc2c1/C=N/Nc1ccc(Cl)c(C(=O)O)c1 17.1%, CC(C)n1cc(/C=N/Nc2ccc(C(=O)O)cc2)c2ccccc21 24.1%, O=C(O)c1cc(N/N=C/c2cccc3ccccc23)ccc1Cl 11.3%, O=C(O)c1cc(N/N=C/c2ccc(-c3ccccc3)cc2)ccc1Cl 5.89%, CC(C)CC1NC(=O)c2cc3ccccc3cc2-n2c1nc1ccc(Cl)cc1c2=O (stereo not drawn) 6.29%, COCCCNC(=S)NC1CC2CCCC(C1)N2Cc1ccco1 (stereo not drawn) 13.1%, Nc1ccc(N2CCCCC2)c(S(=O)(=O)Nc2ccc(Cl)cc2)c1 3.13%, O=C(Nc1ccc(N2CCCC2)c(S(=O)(=O)Nc2cccc(C(F)(F)F)c2)c1)c1cccs1 7.15%, COc1ccccc1NS(=O)(=O)c1cc(N)ccc1N1CCOCC1 16.4%, COc1ccccc1NS(=O)(=O)c1cc(N)ccc1N1CCCCC1 5.74%, O=C(NNC(=O)c1cc2ccccc2cc1O)c1cccs1 3.14%, Cc1cccc(N2CCN(C(=O)C3CCC(=O)N(Cc4ccccc4F)C3)CC2)c1C (stereo not drawn) -9.79%, CCn1cc(/C=C(\NC(=O)c2ccccc2)C(=O)N2CCOCC2)c2ccccc21 9.74%, Nc1no[n+]([O-])c1-c1ccccc1 7.71%, CCCC(=O)Nc1cc(-c2nc3ncccc3o2)ccc1Cl 6.17%, O=C(O)CCn1cc(/C=C2\NC(=S)N(c3ccccc3)C2=O)c(-c2ccc(Br)cc2)n1 0.36%, O=C(O)CCn1cc(/C=C2/NC(=S)N(c3ccccc3)C2=O)c(-c2ccccc2)n1 7.18%, O=C(O)CCn1cc(C(=O)O)c(-c2ccccc2)n1 9.41%, O=Cc1cn(CCC(=O)O)nc1-c1cccc(Br)c1 -0.73%, Cc1ccc(-c2nn(CCC(=O)O)cc2/C=C\C(=O)c2ccc(Br)cc2)cc1 -9.64%, NC(=S)N/N=C/c1cn(CCC(=O)O)nc1-c1cccc(Br)c1 12.2%, Cc1ccc(C2=NN3C(=O)c4ccccc4C3C2)cc1 (stereo not drawn) -20.3%, COCCC(=O)N1CCCC(C(=O)c2ccccc2SC)C1 (stereo not drawn) 1.95%, COc1ccc(-n2nnnc2SCC(=O)Nc2cccc(O)c2)cc1 8.11%, CCOC(=O)C1(Cc2cccc(OC)c2)CCN(Cc2cccc3cnccc23)CC1 -0.92%, O=C(C=Cc1ccco1)N1CCOCC1 8.8%, CN(C)c1ccc(C=C2C=C(c3ccccc3)OC2=O)cc1 -3.66%, Cc1ccc(C=C2C=C(c3ccccc3)OC2=O)cc1 11.5%, NC(=S)Cc1ccccc1Cl 8.51%, O=C(O)c1ccc(O)cc1O 6.35%, OC(CCN1CCCCC1)(c1ccccc1)C1C[C@@H]2C=C[C@H]1C2 (stereo partly drawn) 0.59%, CCCCn1c(=O)c(CCC(=O)O)nc2ccccc21 -3.87%, CCc1cc2c(=O)c(-c3nc4ccccc4n3C)c(COCC(=O)O)oc2cc1O 3.02%, CCN(CC)Cc1c(O)ccc2cc(-c3nc4ccccc4n3C)c(=O)oc12 2.29%, CCc1cc(-c2n[nH]c(C)c2-c2nc3ccccc3n2C)c(O)c(CN2CCN(C)CC2)c1O 1.55%, CCOC(=O)C1CCCN(C(=O)c2ccccc2[N+](=O)[O-])C1 (stereo not drawn) 3.25%, CCCCC/C=C/C1=CC(=O)C[C@H](c2ccc3c(c2)OCO3)C1 5.09%
